High-throughput results as filed in PubChem BioAssay.
RORg inh – qHTS for inhibitors of ROR gamma transcriptional activity | Drosophila S2 Gal4-RORgamma UAS-luciferase reporter, 20 h | Potency, µM (highest dose often 53.6 µM), usual class: inhibitors | actives 5.4% (n = 310,000) | AID 2551, 2010; also: nearly all actives have a fitted effect of over 60% in size
Target sequence (P51450 whole entry, looked up, the tested form may be a part): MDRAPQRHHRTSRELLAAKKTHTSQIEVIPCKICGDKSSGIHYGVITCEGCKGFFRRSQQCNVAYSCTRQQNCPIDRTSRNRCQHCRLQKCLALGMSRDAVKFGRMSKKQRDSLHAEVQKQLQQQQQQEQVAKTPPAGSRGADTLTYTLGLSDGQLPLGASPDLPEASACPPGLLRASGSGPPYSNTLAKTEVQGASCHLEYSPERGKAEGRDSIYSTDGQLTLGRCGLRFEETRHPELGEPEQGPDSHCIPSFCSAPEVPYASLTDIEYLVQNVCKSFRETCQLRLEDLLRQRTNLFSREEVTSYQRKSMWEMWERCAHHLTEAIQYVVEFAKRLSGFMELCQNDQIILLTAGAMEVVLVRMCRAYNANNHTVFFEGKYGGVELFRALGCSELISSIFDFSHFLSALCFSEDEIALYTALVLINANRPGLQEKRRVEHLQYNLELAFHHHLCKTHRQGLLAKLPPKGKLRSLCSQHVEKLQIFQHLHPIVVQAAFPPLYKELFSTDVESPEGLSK
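Read-out: Photinus luciferase luminescence; inhibitors lower reporter signal. Insect Schneider cells with Gal4-ROR gamma fusion under metallothionein promoter, UAS reporter; 700 uM final copper sulfate induction, 20 hr, ambient temperature.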
KB-3-1 cytotox – qHTS assay for MDR1-selective chemotherapeutics: Primary screen using the parental adenocarcinoma cell KB-3-1 | Potency, µM (top dose mostly 46.1 µM), most hits filed as cytotoxic | KB-3-1 viability, CellTiter-Glo ATP luminescence, 72 h | actives 1.4% (n = 400,000); also: nearly all actives have a fitted effect of over 60% in size
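72 h, 37 °C compound treatment of KB-3-1 parental cells; CellTiter-Glo added, 10 min, luminescence read. Data corrected against DMSO-only plates and normalized before curve fitting.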
SW480 rereplic – A quantitative high throughput screen for small molecules that induce DNA re-replication in SW480 colon adenocarcinoma cells; SW480 DNA re-replication, Hoechst DNA content imaging, 48 h; Potency, µM (titrated, usually from 46.1 µM), most hits filed as activators; actives 1.8% (n = 340,000); also: nearly all actives have a fitted effect of over 55% in size
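Treated cells incubate 48 hr (37 C, 5% CO2), are stained 40 min with Hoechst, and nuclear fluorescence is enumerated; a rise in nuclei with high DNA signal marks re-replication.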
VP16 counter – VP16 counterscreen qHTS for inhibitors of ROR gamma transcriptional activity; Drosophila S2 Gal4-VP16 UAS-luciferase, luminescence, 20 h; Potency, µM (titrated, usually from 53.6 µM), hits mostly inhibitors; actives 3.5% (n = 310,000);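 also: Gal4-VP16 expression switched on by copper sulfate through the metallothionein promoter; nearly all actives have a fitted effect of over 50% in size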
MCF10A rerep – A quantitative high throughput screen for small molecules that induce DNA re-replication in MCF 10a normal breast cells; MCF 10A DNA re-replication, Hoechst nuclear intensity, 48 h; Potency, µM (doses to about 46.1 µM), usual class: activators; actives 2.9% (n = 350,000); also: nearly all actives have a fitted effect of over 50% in size
KB-V1 cytotox – qHTS assay for MDR1-selective chemotherapeutics: Primary screen using the drug-selected MDR subline cells KB-V1; KB-V1 MDR cells viability, CellTiter-Glo, 72 h; Potency, µM (top dose mostly 46.1 µM), actives largely listed as cytotoxic; actives 3.4% (n = 400,000); also: nearly all actives have a fitted effect of over 60% in size
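Cytotoxicity via CellTiter-Glo luminescence after 72 h compound exposure at 37 degrees C. Cells: drug-selected KB-V1 line, DMEM phenol-red free plus 10% FBS. Compounds tested at multiple concentrations; normalized data fitted to concentration-effect curves.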
A number is an active result; 0 = inactive; ? = inconclusive; - = no result shown; ! = a repeat was not active; [ ] = dose if it differs, or a comment. Compounds with a hit are over-represented: about 10% of the library has one in this group of screens. Calls follow the shape of the dose curve; as a rule, active = well fitted curve in the direction sought with a large enough effect; inconclusive = small, poorly fitted or top-dose-only effect, or another doubt; inactive = no such curve, though single readings can be large; an effect the other way counts as inactive or inconclusive.

SMILES	RORg inh	KB-3-1 cytotox	SW480 rereplic	VP16 counter	MCF10A rerep	KB-V1 cytotox
COc1ccc(CNC(=O)COc2cc3c(c4oc(=O)cc(C)c24)CCC(C)(C)O3)cc1	0	0	0	0	?	0
c1ccc(CNc2ncncc2-c2ccoc2)cc1	0	-	-	0	-	-
CN=CC1=C(O)c2ccccc2C1=O	0	0	0	0	13µM	0
CCC(C)NCCCCOc1ccc(Cl)cc1C (centres undefined)	0	0	?	0	?	16.4µM
CC(=O)Nc1ccn(C2OC(C(COC(C)=O)NC(=O)C(COCc3ccccc3)NC(=O)OC(C)(C)C)C(OC(C)=O)C2OC(C)=O)c(=O)n1 (centres undefined)	0	-	-	0	-	-
COc1cc(CN2CCC(CO)(Cc3cccc(C(F)(F)F)c3)CC2)ccc1F	?	0	?	?	?	0
O=C(O)c1cccc(Nc2ccc3nonc3c2[N+](=O)[O-])c1	-	0	0	-	0	0
CC(=O)Nc1ccc2c3c(cccc13)CC2	-	0	0	-	0	0
Nc1nc(Nc2ccccc2)nc(NC2CCCCC2)c1[N+](=O)[O-]	0	?	9.2µM	0	?	?
CCN=C1S/C(=C\c2cn(CC)c3ccccc23)C(=O)N1CC	0	0	0	0	?	0
CC(=O)Nc1ccc(C=NN=C2c3ccccc3-c3ccccc32)cc1	-	0	0	-	?	18µM
Cn1c(=O)c2c(SCC(=O)Nc3ccccc3C(F)(F)F)nc(C3CCCC3)nc2n(C)c1=O	-	0	-	-	-	0
C=CCn1cc(C(=O)NCCOC)c(=O)c2cc(S(=O)(=O)N(CC)CC)ccc21	0	0	0	0	0	0
CCOCCCNC(=O)C1CCN(c2cc(C)nc3c(-c4ccc(Cl)cc4)c(C)nn23)CC1	-	0	-	-	-	?
N/C(Cc1ccc(Cl)cc1)=N\OC(=O)c1ccc2ccccc2c1	0	?	0	20µM	0	?
CCN(CC)S(=O)(=O)c1ccc2[nH]cc(C(=O)NCCC3=CCCCC3)c(=O)c2c1	10µM	?	0	5µM	?	0
CCNC(=O)c1ccc2nc(-c3ccccc3)c(-c3ccccc3)nc2c1	-	0	-	-	-	0
Cc1cccc(-n2ncc3c(N(C)C4CCCCC4)ncnc32)c1	?	0	0	0.891µM	?	0
Cc1nn(C)c(Oc2ccccc2)c1CCNS(=O)(=O)c1ccc(Cl)cc1	0	?	0	0	0	18.4µM
COCCN(C(=S)Nc1cccc(OC)c1)C(C)c1cccs1 (centres undefined)	?	0	0	?	0	0
OC[C@@H]1CN(Cc2ccc(Cl)cc2)C[C@H](n2cnc3c(N4CCCC4)ncnc32)O1	-	0	-	-	-	0
CCC(=O)NC(=S)Nc1ccc2oc(-c3ccc(OC)cc3)nc2c1	0	?	0	0	0	0
CC(C)Oc1cccc(C(=O)Nc2ccc(-c3nc4cc(Cl)cc(Cl)c4o3)cc2)c1	-	0	-	-	-	0
O=S(=O)(c1ccccc1)N1CCC[C@@]2(CCN(c3ccncc3)C2)C1	0	-	-	0	-	-
Cc1ccc(OCC(=O)NNC(=O)C2CCC2)cc1C	-	0	0	-	3.3µM	0
SMILES	RORg inh	KB-3-1 cytotox	SW480 rereplic	VP16 counter	MCF10A rerep	KB-V1 cytotox
CCOCCOC(=O)C1=C(C)Nc2ccc(C)cc2S1	0[0.365 µM]	0	0	-	0	13µM
Cc1nc(-c2ccc(C)c(N3CCN(C(=O)Nc4cccc(Cl)c4C)CC3)c2)no1	-	0	-	-	-	0
O=S(=O)(NNc1ncc(C(F)(F)F)cc1Cl)c1ccc(F)cc1F	-	0	0	-	0	0
Cc1nc2c(C)cccc2c2c1CCN2c1ccccc1F	0	0	0	0	?	0
COc1ccc(NC(=O)Cn2c(=O)n(-c3ccc(CC(=O)NCC4CCCO4)cc3)c(=O)c3ccccc32)c(OC)c1 (centres undefined)	-	0	-	-	-	0
c1ccc(Cn2c(-c3cncs3)nc3ccccc32)cc1	0	0	0	0	0	0
COc1ccc(Cl)cc1NS(=O)(=O)c1cccc(C(=O)NC2CC2)c1	-	0	0	-	0	18.4µM
COc1cc(-c2c(-c3cc(OC)c(OC)c(OC)c3)noc2C)ccc1F	?	0.326µM!	1.3µM	0	?	0.411µM
Cc1cc(=O)n2c3ccccc3n(CC(O)CN3CCCC3)c2c1C#N (centres undefined)	0	0	0	0	?	?
CCc1ccccc1NC(=S)N1N=CCC1c1ccccc1 (centres undefined)	3.2µM	0	0	7.9µM	0	0
FC(F)(F)c1ccccc1NC(=S)N/N=C1\CC2CC=CC12 (centres undefined)	0.5µM	0	0	14µM	?	0
c1ccc(-c2cnc(-c3cccnc3)o2)cc1	?	0	0	0	0	0
CCCC[C@H](NC(=O)[C@H](CC(C)C)NC(=O)[C@@H](Cc1c[nH]c2ccccc12)NC(=O)[C@H](Cc1ccccc1)NC(=O)[C@@H](Cc1c[nH]c2ccccc12)NC(=O)[C@H](CC(N)=O)NC(=O)[C@@H](Cc1c(Cl)cccc1Cl)NC(=O)[C@@H]1CCCN1C(=O)[C@H](Cc1ccccn1)NC(=O)[C@@H]1CCCN1C(=O)[C@H](N)CCCCNC(=O)c1cccnc1)C(N)=O	0	-	-	0	-	-
CCc1ccc(OCc2ccccc2C(=O)Nc2ccc3nc(C)cc(N)c3c2)cc1	11.2µM	16.4µM	-	?	-	?
CON/C=N/C(=S)Nc1ncc(C(F)(F)F)cc1Cl	0.56µM	0	0	?	0	0
COc1ccc(Cl)cc1C(=O)NCc1ccco1	0	0	0	0	0	0
Cn1c(=O)c2c(nc(NCc3ccccc3)n2Cc2ccc(Cl)c(Cl)c2)n(C)c1=O	-	?	-	-	-	18.4µM
CCc1ccc(C(=O)Nc2nc(C)cs2)s1	7.1µM	0	0	11µM	?	0
Cc1nn(-c2ccc(F)cc2)c(Cl)c1/C=N/NC(=O)c1ccc(O)cc1	?	0	0	2.2µM	?	0
COc1cc(C(=O)OCCc2cc3ccccc3c(=O)o2)cc(OC)c1OC	-	4.61µM	8.2µM	-	14.6µM	?
CSc1ncc(C(=O)NCc2ccc(F)cc2)c(-c2ccccc2)n1	-	0	-	-	-	0
O=C(/C=C/c1ccccc1Cl)Nc1ccncc1	0	0	0	0	0	0
COc1ccc(CN2CCN(Cc3ccc(C(F)(F)F)cc3)CC2)c(OC)c1	0	0	16µM	0	0	0
CCCSc1ccc(-c2nn(-c3ccccc3)cc2/C=C(/C#N)C(=O)N2CCOCC2)cc1	?	?	0	0	0	23µM
Cc1ccc(-c2ccc(/C=N\NC(=O)C3C(=O)NCC3c3ccccc3)o2)cc1Cl (centres undefined)	?	0	?	20µM	?	0
